Screening results deposited in PubChem BioAssay by National Center for Advancing Translational Sciences (NCATS).
Sampled rows, rich in hits. Any-hit rate of the full collection: about 19%.
DT40 TDP1 CPT: qHTS for Inhibitors of human tyrosyl-DNA phosphodiesterase 1 (TDP1): qHTS in cells in presence of CPT. AID 686979, 2013. chicken DT40 Tdp1-/-;hTDP1 cells + 20 nM CPT, ATP luminescence, 48 h. actives 12% (n = 420,000). Potency, µM (top dose mostly 46.2 µM), without a hit: top-dose activity change, negative = growth inhibition, hits mostly inhibitors; further: potency means the concentration at half of the fitted maximal effect; on the % scale 0 is the no-effect control and ±100 the full control effect; nearly all actives have a fitted effect of over 55% in size
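Chicken DT40 Tdp1-/- cells complemented with human TDP1, 400 cells/well, exposed to compounds plus 20 nM camptothecin for at least 48 h at 37 C; viability read as ATP content by CellTiter-Glo luminescence.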
IL1B secr inh: qHTS for Inhibitors of Inflammasome Signaling: IL-1-beta AlphaLISA Primary Screen; activity change, % at 57.5 µM; THP-1 LPS/ATP IL-1B secretion, AlphaLISA, 16 h; active compounds read low; AID 743279, 2014; actives 4.7% (n = 360,000); in the data active means activity change below about -50%; inconclusive means mostly about -30% to -49%; further: on the % scale 0 is the no-effect control and ±100 the full control effect
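Secreted IL-1B measured by AlphaLISA bead assay after 16 h compound exposure of THP-1 cells; compounds (final up to 57.5 uM) added 1 h before LPS (250 ng/mL) and ATP (1.25 mM) stimulation; lower signal means less secretion.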
S-ASM inh: Inhibitors of Secretory Acid Sphingomyelinase (S-ASM): qHTS; Sphingomyelin phosphodiesterase (Homo sapiens), P17405; placental ASM, HMU-PC fluorogenic substrate, 60 min; Potency, µM (titrated, usually from 57.5 µM), inactives show at the highest dose activity change, negative = inhibition, hits mostly inhibitors; actives 0.006% (n = 340,000); further: potency means the concentration at half of the fitted maximal effect
Target sequence (P17405 47-631 limits assumed): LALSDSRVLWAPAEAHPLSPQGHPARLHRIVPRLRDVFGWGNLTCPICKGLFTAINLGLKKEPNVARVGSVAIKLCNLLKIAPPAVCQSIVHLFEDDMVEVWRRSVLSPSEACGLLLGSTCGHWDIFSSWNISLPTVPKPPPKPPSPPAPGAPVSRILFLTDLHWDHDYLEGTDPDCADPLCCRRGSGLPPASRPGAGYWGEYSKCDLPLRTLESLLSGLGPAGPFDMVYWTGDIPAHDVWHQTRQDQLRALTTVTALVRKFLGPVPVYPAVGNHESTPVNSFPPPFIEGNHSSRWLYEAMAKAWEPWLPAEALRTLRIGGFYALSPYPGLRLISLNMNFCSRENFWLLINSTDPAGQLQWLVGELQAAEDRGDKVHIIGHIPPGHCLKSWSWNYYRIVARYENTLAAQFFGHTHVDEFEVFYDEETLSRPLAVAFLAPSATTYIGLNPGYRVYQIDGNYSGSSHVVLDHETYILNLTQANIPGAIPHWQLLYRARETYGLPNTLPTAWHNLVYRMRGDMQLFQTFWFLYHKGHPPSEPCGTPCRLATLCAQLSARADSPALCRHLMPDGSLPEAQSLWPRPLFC
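Steps: dispense placental human ASM, pin compound, wait 10 min at room temperature, add HMU-PC0 substrate at 9 uM final, incubate 60 min at 37 °C, add stop solution raising pH to 10, read fluorescence.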
HepG2 viability: qHTS for Inhibitors of TGF-b: Cytotox Counterscreen; AID 588856, 2011; HepG2 CAGA-GFP viability, ATP luminescence, 18 h; Potency, µM (series often up to 46.1 µM), for inactives: at the top dose activity change, negative = cytotoxicity, most hits filed as cytotoxic; actives 0.76% (n = 410,000); further: potency means the concentration at half of the fitted maximal effect
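CellTiter-Glo luminescence gave cytotoxicity after 18 hours at 37 degrees C. The cells were HepG2 CAGA-GFP in 1% FBS DMEM, stimulated with 500 pg/mL TGF-beta after compound addition. %Activity was normalised to no-cell wells (complete cell-killing) and DMSO (no toxicity), and curves were fitted and classified.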
DT40 TDP1 no CPT: qHTS for Inhibitors of human tyrosyl-DNA phosphodiesterase 1 (TDP1): qHTS in cells in absence of CPT; actives 15% (n = 420,000); DT40 Tdp1-/- hTDP1 cells, no CPT, ATP luminescence, 48 h; Potency, µM (series often up to 46.2 µM), without a hit: at the top dose activity change, negative = growth inhibition, usual class: inhibitors; AID 686978, 2013; further: potency means the concentration at half of the fitted maximal effect; on the % scale 0 is the no-effect control and ±100 the full control effect; nearly all actives have a fitted effect of over 55% in size
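Luminescent ATP content (CellTiter-Glo) served as the growth readout. Knockout chicken DT40 cells expressing human TDP1 were exposed to compounds without camptothecin for a minimum 48 hr at 37 °C.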
TGFb inhibitor: qHTS for Inhibitors of TGF-b; AID 588855, 2011; HepG2 CAGA-GFP TGF-b/SMAD3 reporter, GFP fluorescence, 18 h; TGF-beta stimulated, 500 pg/mL final; actives 1.2% (n = 410,000); Potency, µM (doses to about 46.1 µM), for inactives: top-dose activity, negative = inhibition, most hits filed as inhibitors; further: potency means the concentration at half of the fitted maximal effect; on the % scale 0 is the no-effect control and ±100 the full control effect; nearly all actives have a fitted effect of over 65% in size
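Cell-based qHTS in HEPG2 carrying a CAGA-GFP Smad reporter; compounds added before 500 pg/mL final TGF-beta, 18 h incubation at 37 degrees C, GFP fluorescence quantified per cell by imaging cytometry.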
* marks the source's active call; other numbers are inactive results; ! = not confirmed by another sample; [ ] = another dose, or the depositor's remark. Unless noted, the call rests on the fitted dose curve; in most records, active means well fitted curve in the direction sought with a large enough effect; inconclusive means small, poorly fitted or top-dose-only effect, or another doubt; inactive means no such curve, though single readings can be large; an effect the other way counts as inactive or inconclusive.

How did Cc1ccc(CNC(=O)C(CC(C)C)N2Cc3ccccc3C2=O)cc1 (configuration not stated) do in these assays?
DT40 TDP1 CPT: inconclusive; HepG2 viability: -15.1%; DT40 TDP1 no CPT: inconclusive; TGFb inhibitor: 0.5%

What do the screens show for `CCCOc1ccccc1NC(=O)/C=C/C(N)=O`?
DT40 TDP1 CPT: 1.26µM*; IL1B secr inh: -6.2; S-ASM inh: -2.1%; HepG2 viability: -30.9%; DT40 TDP1 no CPT: 2.51µM*; TGFb inhibitor: inconclusive

How did Cc1ccc(NC(=O)c2cc(-n3cnnc3)ccc2Cl)cc1 do in these assays?
DT40 TDP1 CPT: -0.5%; IL1B secr inh: -7.2; S-ASM inh: -3.3%; HepG2 viability: -9.0%; DT40 TDP1 no CPT: -18.3%; TGFb inhibitor: 10.6%

Results for CCCCCCCCN1[C@@H](CC(=O)OCC)c2ccc(C(F)(F)F)cc2S1(=O)=O ?
DT40 TDP1 CPT: 12.6µM*; IL1B secr inh: 4.3; S-ASM inh: -9.2%; HepG2 viability: -9.8%; DT40 TDP1 no CPT: 25.9µM*; TGFb inhibitor: inconclusive

What do the screens show for `C=CCn1c(Cc2cccs2)nnc1SCC(=O)Nc1cc(OC)cc(OC)c1`?
DT40 TDP1 CPT: inconclusive; IL1B secr inh: -14.9; S-ASM inh: -2.1%; HepG2 viability: -7.1%; DT40 TDP1 no CPT: 16.4µM*; TGFb inhibitor: 5.4%

Results for Cc1ccc(NC(=O)c2cc(NC(=O)c3ccco3)ccc2N2CCCCC2)cc1 ?
DT40 TDP1 CPT: inconclusive; IL1B secr inh: 6.2; S-ASM inh: 2.7%; HepG2 viability: -19.3%; DT40 TDP1 no CPT: inconclusive; TGFb inhibitor: inconclusive

How did NCCCC[C@H]1CN=C(N)N1CCCCC1CCCCC1 do in these assays?
DT40 TDP1 CPT: inconclusive; IL1B secr inh: -64.0*; S-ASM inh: 7.1%; HepG2 viability: -4.9%; DT40 TDP1 no CPT: inconclusive; TGFb inhibitor: 9.1%

What do the screens show for `COc1ccc(CNC(=O)C2CCN(C(=O)[C@@H]3Cc4ccccc4CN3)CC2)cc1`?
DT40 TDP1 CPT: 16.4µM*; IL1B secr inh: -14.8; S-ASM inh: 4.0%; HepG2 viability: -20.0%; DT40 TDP1 no CPT: inconclusive; TGFb inhibitor: 19.1%

How did CCCCN(C=O)c1c(CC)nc2c(OCCOc3ccc(F)cc3)cccn12 do in these assays?
DT40 TDP1 CPT: inconclusive; IL1B secr inh: -7.6; HepG2 viability: -15.3%; DT40 TDP1 no CPT: 16.4µM*; TGFb inhibitor: -28.2%

Results for C[C@@H]1CN([C@H](C)CO)C(=O)CCCn2cc(nn2)CO[C@H]1CN(C)C(=O)OCc1ccccc1 ?
DT40 TDP1 CPT: -19.3%; IL1B secr inh: -16.8; HepG2 viability: -54.7%; DT40 TDP1 no CPT: inconclusive; TGFb inhibitor: -7.6%

What do the screens show for `COc1ccc(OC)c(-c2csc(NC(=O)Cc3ccc(F)cc3)n2)c1`?
DT40 TDP1 CPT: -0.8%; IL1B secr inh: -69.0*; S-ASM inh: -5.9%; HepG2 viability: 19.0%; DT40 TDP1 no CPT: inconclusive; TGFb inhibitor: inconclusive

What do the screens show for `CS(=O)(=O)c1cccc(C(=O)Nc2cccc(-c3nc4ccccc4[nH]3)c2)c1`?
DT40 TDP1 CPT: inconclusive; IL1B secr inh: 0.0; S-ASM inh: -19.7%; HepG2 viability: -43.0%; DT40 TDP1 no CPT: inconclusive; TGFb inhibitor: -0.1%

Results for Cc1ccc(C)c(NC(=O)c2cc3ccccn3n2)c1 ?
DT40 TDP1 CPT: -23.2%; IL1B secr inh: -1.3; S-ASM inh: -0.9%; HepG2 viability: -38.0%; DT40 TDP1 no CPT: -27.0%; TGFb inhibitor: -12.8%

Results for CCCn1nc(NS(=O)(=O)c2ccccc2)c2cc3ccccc3nc21 ?
DT40 TDP1 CPT: 2.0%; IL1B secr inh: -3.2; S-ASM inh: 1.0%; HepG2 viability: -3.6%; DT40 TDP1 no CPT: -3.0%; TGFb inhibitor: -23.4%

What do the screens show for `O=C(NCc1cccs1)c1ccc(Cn2c(SCc3ccccc3)nc3cccnc32)cc1`?
DT40 TDP1 CPT: inconclusive; HepG2 viability: -32.8%; DT40 TDP1 no CPT: 25.9µM*; TGFb inhibitor: -29.9%

Results for Cc1ccc(/C=N/NC(=O)c2ccccc2OCc2ccc(F)cc2)o1 ?
DT40 TDP1 CPT: 5.8µM*; IL1B secr inh: 0.0; S-ASM inh: -5.6%; HepG2 viability: -41.1%; DT40 TDP1 no CPT: 2.91µM*; TGFb inhibitor: -16.5%

Results for Cc1ccccc1CNCc1c(C(=O)O)c(C)n(Cc2ccc(F)cc2Cl)c1C ?
DT40 TDP1 CPT: -21.5%; HepG2 viability: -35.5%; DT40 TDP1 no CPT: -19.4%; TGFb inhibitor: inconclusive

Results for CCN1C(=O)CC(c2ccccc2)N(C2CCCC2)c2nc(Nc3ccc(C(=O)NC4CCN(C)CC4)cc3OC)ncc21 (configuration not stated) ?
DT40 TDP1 CPT: inconclusive; IL1B secr inh: -77.3*; S-ASM inh: -10.1%; HepG2 viability: 12.6µM*; DT40 TDP1 no CPT: inconclusive; TGFb inhibitor: inconclusive

How did Cc1nnc(N2CCC(C(=O)NCCC(C)C)CC2)c2nn(-c3ccc(Cl)cc3)c(C)c12 do in these assays?
DT40 TDP1 CPT: inconclusive; HepG2 viability: -4.4%; DT40 TDP1 no CPT: 20.6µM*; TGFb inhibitor: inconclusive

How did Cc1cccc(CSc2nc3c(c(-c4cccs4)c2C#N)CN(C)CC3)c1 do in these assays?
DT40 TDP1 CPT: inconclusive; IL1B secr inh: inconclusive; S-ASM inh: -1.6%; HepG2 viability: 6.9%; DT40 TDP1 no CPT: inconclusive; TGFb inhibitor: -6.4%

How did CN(C)C(=O)c1cnc(-c2ccccc2)nc1-c1ccccc1 do in these assays?
DT40 TDP1 CPT: -12.2%; IL1B secr inh: -25.3; S-ASM inh: -1.1%; HepG2 viability: -4.5%; DT40 TDP1 no CPT: -28.0%; TGFb inhibitor: 9.7%

What do the screens show for `O=C(NCc1ccccc1)c1cc(C2COCCN2C(=O)c2ccccc2)on1` (configuration not stated)?
DT40 TDP1 CPT: 0.2%; IL1B secr inh: 17.2; HepG2 viability: -0.8%; DT40 TDP1 no CPT: 2.8%; TGFb inhibitor: 28.5%

Results for OCCCNc1ncnc2c1ncn2[C@H]1CN(Cc2ccco2)C[C@@H](CO)O1 ?
DT40 TDP1 CPT: 5.7%; IL1B secr inh: 24.7; HepG2 viability: -18.6%; DT40 TDP1 no CPT: -0.5%; TGFb inhibitor: 1.5%
